An excerpt weighted towards active compounds, which were near 4.6% of everything screened.
tim10-1 inh: inhibits growth of tim10-1 mutant yeast; actives 2.2% (n = 330,000); inhibition, % at 20 µM; S. cerevisiae tim10-1 ts strain growth, BacTiter-Glo, 24 h;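 active means inhibition of at least 40%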;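 further: mutant grown at 25 °C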
TIM10 inh: inhibits growth of TIM10 yeast strain | S. cerevisiae TIM10 strain growth, BacTiter-Glo luminescence, 24 h | inhibition, % at 10 µM | actives 1.4% (n = 330,000) | AID 463195;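 active means inhibition of 40% or more at the single tested concentration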;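 further: wild-type TIM10 isogenic control strain grown at permissive 25 °C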
PfHsp90 set2: reduces growth (ATP signal) of yeast expressing P. falciparum Hsp90; S. cerevisiae expressing PfHsp90, BacTiter-Glo ATP, 48 h; yeast lacking PDR1 and PDR3 efflux regulators; inhibition, % at 9.4 µM; actives 0.32% (n = 310,000);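 active means every replicate shows inhibition above about 80%, whatever the replicate mean, limit read from the data; inconclusive means mean inhibition reaches the set limit but some replicate falls short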
SKKanGAS inh: inhibitors of SKKanGAS S. pyogenes growth in kanamycin (SK-promoter or general growth effect); BacTiter-Glo, 6 h; inhibition, % at 7.5 µM; actives 1.3% (n = 300,000);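 active means mean replicate score, as percent of positive control median, at least 50; inconclusive means mean below 50 but one replicate at or above 50; inactive means mean and every replicate below 50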;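 further: strain carries kanamycin resistance gene driven by streptokinase promoter and grows in 40 µg/ml kanamycin; loss of luminescence reflects streptokinase promoter inhibition or plain growth inhibition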
NALP3 yeast inh: inhibitors of NALP3 inflammasome in yeast; actives 0.39% (n = 330,000); Yeast reconstituted NLRP3/ASC/caspase-1, beta-gal luminescence, 24 h; inhibition, % at 10 µM;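 active means inhibition of 50% or more; inactive means inhibition below 50%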
tim23-1 inh: growth inhibitors of tim23-1 mutant yeast; S. cerevisiae tim23-1 growth, BacTiter-Glo luminescence, 24 h; inhibition, % at 20 µM; actives 1.3% (n = 330,000); AID 463212;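 active means growth inhibition of the mutant yeast at or above 50%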;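 further: temperature-sensitive mutant grown at 25 °C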
tim10-1 confirm: confirmation of tim10-1 mutant yeast growth inhibitors. S. cerevisiae tim10-1 ts strain growth, BacTiter-Glo, 24 h. AID 463213. actives 56% (n = 7,400). shares compounds with tim10-1 inh. inhibition, % at 20 µM;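 active means inhibition of yeast growth at or above a set limit in either of two repeat tests at 20 µM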;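 further: tim10-1 mutant grown at permissive 25 °C to find synthetic lethal compounds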
A number is an active result; - = inactive; ? = inconclusive; . = no result given.

SMILES	tim10-1 inh	TIM10 inh	PfHsp90 set2	SKKanGAS inh	NALP3 yeast inh	tim23-1 inh	tim10-1 confirm
CCC(CC)C(=O)N1CC(=O)Nc2ccc(F)cc2C1c1ccccc1 (stereo not drawn)	-	-	-	-	-	-	.
O=C1CC(SCc2nc3ccccc3[nH]2)C(=O)N1c1cccc(Cl)c1 (stereo not drawn)	40.4	-	-	-	-	-	35.2
O=[N+]([O-])c1ccc(O)c(/C=N/n2cnnc2)c1	-	-	-	-	-	-	.
COc1cc(/C=C2\SC(=S)NC2=O)ccc1OS(=O)(=O)c1ccccc1	43	-	.	-	-	-	33
COCCn1c(SCC(=O)Nc2nc(C)c(Cl)cc2Cl)nc2ccccc21	42.3	-	-	-	-	-	-
COc1ccccc1NC(=O)/C(C#N)=C/c1cccnc1	-	-	-	-	-	-	.
Cn1cc(C(C[N+](=O)[O-])c2ccccc2)c2ccccc21 (stereo not drawn)	40	-	-	-	-	-	49
COc1cccc(CNC(=O)c2ccc(NC(=O)C3=CSCCO3)cc2)c1	44.6	-	-	-	-	-	-
COc1ccc(-n2nnnc2-c2cn(C)nc2C(F)(F)F)cc1	-	-	-	-	-	-	.
COc1cccc(/C=C/C(=O)NCc2cn3cc(Cl)ccc3n2)c1	-	-	-	-	-	-	.
Cc1nc2c3cc(F)ccc3n(Cc3ccccc3F)c2s1	41.7	-	-	-	-	-	-
C/C(=N\NS(=O)(=O)c1ccc(C(C)(C)C)cc1)c1ccccc1	42.4	-	-	-	-	-	42.6
COc1cc(C(=O)NCCNc2nc3ccc(C)cc3cc2C#N)cc(OC)c1OC	-	-	-	-	-	-	.
Cc1cc(N2CCC(C)CC2)nc(NCc2ccccc2)n1	-	-	-	-	-	-	.
O=C(Cc1cccc(C(F)(F)F)c1)OCC(=O)N1CCN(S(=O)(=O)c2ccc(Cl)cc2)CC1	47	-	-	-	-	-	-
CCOC(=O)c1cc2c(ccc3nc(C)c(C)c32)[nH]c1C	50	-	-	-	-	-	-
CN1CCN(CCC(=O)N2c3ccccc3Sc3ccc(C(F)(F)F)cc32)CC1	-	-	-	-	-	-	.
COc1cc(-c2nc(-c3cccc(C(F)(F)F)c3)no2)cc(OC)c1OC	41	-	-	-	-	-	31
CCOC(=O)C1CCN(C(=O)c2oc3ccc4c(c3c2C)C(O)CC2(CCCCC2)O4)CC1 (stereo not drawn)	54.3	-	-	-	-	-	32.8
CCc1ccc(NC(=O)C/C(C)=N/NC(=O)COc2ccc(C)cc2Br)cc1	45	-	-	-	-	-	-
Brc1ccccc1Cn1c(-c2cscn2)nc2ccccc21	-	-	-	-	-	-	.
O=C(Nc1ccccc1F)c1ccc2c(c1)CCN2S(=O)(=O)c1ccccc1	40	-	-	-	-	-	-
CCN(CC)c1ccc2c(C)cc(=O)oc2c1	-	-	-	.	-	-	.
CCOc1ccc(N/C(=C(/C(Cl)=C(Cl)Cl)[N+](=O)[O-])n2cncn2)cc1	-	-	.	-	-	-	.
COc1ccccc1C(=O)Nc1nnc(SCC(=O)NC2CCCC2)s1	-	-	-	-	-	-	.
SMILES	tim10-1 inh	TIM10 inh	PfHsp90 set2	SKKanGAS inh	NALP3 yeast inh	tim23-1 inh	tim10-1 confirm
Cc1nc(N2CCN(S(=O)(=O)c3ccccc3C#N)CC2)c2c(-c3ccccc3)csc2n1	-	-	-	.	-	-	.
CC1(C)Cc2c(C#N)c(N3CCN(C(=O)c4ccccc4)CC3)nc(-c3ccco3)c2CS1	44	-	-	.	-	-	33
O=[N+]([O-])c1ccc(/C=N/Nc2nc(N3CCOCC3)nc(N3CCOCC3)n2)cc1	-	-	.	-	-	-	.
COc1cc(C(=O)Nc2ccc(-c3nc4cc(C)ccc4o3)c(O)c2)cc(OC)c1OC	-	-	-	103	-	-	.
CC(=O)c1cc(NC(=O)c2ccc(Cl)cc2)c(=O)oc1/C=C/N(C)C	45.8	-	-	-	-	-	-
Cc1cc(NC(=O)c2noc3c2CCCC3)nn1Cc1ccc(Cl)cc1	44.7	-	-	-	-	-	-
COc1ccc(C(=O)CSc2nnc(CNc3ccc(C)cc3C)n2Cc2ccco2)cc1	40	-	-	-	-	-	-
CCC(=O)N1CCN(c2ccc(Cl)cc2NC(=O)c2ccc([N+](=O)[O-])o2)CC1	40	-	-	-	-	-	-
Cc1nn2c(N3CCN(C(=O)c4ccco4)CC3)cc(C(C)(C)C)nc2c1-c1ccccc1	50	-	.	62	-	-	-
COc1ccc(/C=C2\SC(=S)N(CCCC(=O)N3CCOCC3)C2=O)cc1	-	-	-	-	-	-	.
COC(=O)CSc1nc2c(c(-c3ccco3)c1C#N)CCCC2	47	-	-	-	-	-	40
O=C(O)CC1c2ccccc2C=Cc2ccccc21	-	-	-	-	-	-	.
Cc1ccc(-n2c(C)cc(C(=O)Cn3nc(C(=O)O)c4ccccc4c3=O)c2C)cc1	42.0	-	-	-	-	-	-
Cn1c(-c2sccc2OCc2ccccc2)n[nH]c1=S	50.0	-	-	-	-	-	-
CCOC(=O)C1=C(C)OC(N)=C(C#N)C1c1c(C)nn(-c2ccccc2)c1Cl (stereo not drawn)	52.6	-	-	-	-	-	34.5
CN(C(=O)COc1ccc(-c2nnco2)cc1)C1CCS(=O)(=O)C1 (stereo not drawn)	-	-	.	-	-	-	.
Cc1c(C(=O)Nc2ccc(C(=O)Nc3ccccc3)cc2)cccc1[N+](=O)[O-]	-	-	-	-	-	-	.
CC(=O)Nc1cccc(Oc2ncnc3scc(-c4ccc(C)cc4)c23)c1	42	-	-	-	-	-	29
O=C(NNC(=S)Nc1ccccc1)C1CCCCC1	-	-	-	-	-	-	.
COc1ccc(-c2sc(C(=O)c3ccc(Cl)cc3Cl)cc2CC(=O)O)cc1	-	-	-	-	-	-	.
CNC(=O)CN(C)S(=O)(=O)c1ccc(F)cc1	-	-	-	-	-	-	.
O=C1C(Cc2ccccc2)Nc2ncnc(N3CCc4ccccc4C3)c2N1Cc1ccc(Br)cc1 (stereo not drawn)	41	-	.	-	-	-	-
COc1ccc2oc3cc(C)[n+]([O-])c(-c4ccc(Br)cc4)c3c2c1	42	-	-	-	-	-	-
Cc1ccc(C)c(CSc2nnc(-c3ccccn3)n2N)c1	44	-	-	-	-	-	-
COc1cccc(C(c2c(C)[nH]n(-c3ccccc3)c2=O)c2c(C)[nH]n(-c3ccccc3)c2=O)c1O	-	-	-	-	-	-	.
COc1ccccc1N1CCN(C(=O)c2oc3ccc(F)cc3c2C)CC1	42.0	-	-	-	-	-	-
O=C(OCC(=O)c1ccc[nH]1)c1cncc(Br)c1	-	-	-	.	-	-	.
CCOc1cc(/C=C/c2ccc3cccc([N+](=O)[O-])c3n2)ccc1O	-	-	-	-	-	-	.
